Source: the supplement of paper PMC10849652
About 7,900 targets were measured; listed, in parts, are those with a hit and a random draw of the rest. About 0.6% of all pairs of compound and target were hits. A number with no mark means an inactive call.

Legend:
Experiment in all cases: log2 fold change, soluble protein after heating vs DMSO (PISA); higher = thermal stabilisation; K562 cells, 10 uM, 30 min; active = over 0.2 and 3.5 SD of the protein, either way, in both replicates (recomputed)
[1] = compound: COC1=CC=C(C=C1)CN2C=CC3=C2C=C(C=C3)C(=O)NO
Outline: (§1)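 Quantification of soluble protein used TMTpro 16plex LC-MS/MS, with channel sums equalised. Samples were the supernatant after 21,000xg for 90 min of pooled aliquots from K562 cells (2×10^6 cells/mL) treated with 10 μM compound for 30 min, heated for 3 min over 48°C-58°C, and extracted in PBS with 0.5% NP-40 at 4°C. Values, from duplicates, describe thermal stability against control samples on a log2 fold-change scale.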

filanesib = compound: CON(C)C(=O)N1N=C(c2cc(F)ccc2F)S[C@@]1(CCCN)c1ccccc1 [filanesib]
Outline: as §1

zotarolimus = compound: CO[C@H]1C[C@@H]2CC[C@@H](C)[C@@](O)(O2)C(=O)C(=O)N2CCCC[C@H]2C(=O)O[C@H]([C@H](C)C[C@@H]2CC[C@H](n3cnnn3)[C@H](OC)C2)CC(=O)[C@H](C)/C=C(\C)[C@@H](O)[C@@H](OC)C(=O)[C@H](C)C[C@H](C)/C=C/C=C/C=C/1C [zotarolimus]
Outline: as §1

idasanutlin = compound: COc1cc(C(=O)O)ccc1NC(=O)[C@@H]1N[C@@H](CC(C)(C)C)[C@](C#N)(c2ccc(Cl)cc2F)[C@H]1c1cccc(Cl)c1F [idasanutlin]
Outline: as §1

alisertib = compound: COc1cc(Nc2ncc3c(n2)-c2ccc(Cl)cc2C(c2c(F)cccc2OC)=NC3)ccc1C(=O)O [alisertib]
Outline: as §1

[2] = compound: COc1cc2nc(-c3cc(F)ccc3O)nc(N[C@@H]3CNC[C@H]3C(C)(C)O)c2cc1OC
Outline: as §1

gefitinib = compound: COc1cc2ncnc(Nc3ccc(F)c(Cl)c3)c2cc1OCCCN1CCOCC1 [gefitinib]
Outline: as §1

[3] = compound: COc1cccc2cc(-c3nc([C@H]4CC[C@H](C(=O)O)CC4)n4ncnc(N)c34)[nH]c12
Outline: as §1

lapatinib = compound: CS(=O)(=O)CCNCc1ccc(-c2ccc3ncnc(Nc4ccc(OCc5cccc(F)c5)c(Cl)c4)c3c2)o1 [lapatinib]
Outline: as §1

pictilisib = compound: CS(=O)(=O)N1CCN(Cc2cc3nc(-c4cccc5[nH]ncc45)nc(N4CCOCC4)c3s2)CC1 [pictilisib]
Outline: as §1

Sequence of UniProt Q8N122 (Q8N122 whole entry, looked up): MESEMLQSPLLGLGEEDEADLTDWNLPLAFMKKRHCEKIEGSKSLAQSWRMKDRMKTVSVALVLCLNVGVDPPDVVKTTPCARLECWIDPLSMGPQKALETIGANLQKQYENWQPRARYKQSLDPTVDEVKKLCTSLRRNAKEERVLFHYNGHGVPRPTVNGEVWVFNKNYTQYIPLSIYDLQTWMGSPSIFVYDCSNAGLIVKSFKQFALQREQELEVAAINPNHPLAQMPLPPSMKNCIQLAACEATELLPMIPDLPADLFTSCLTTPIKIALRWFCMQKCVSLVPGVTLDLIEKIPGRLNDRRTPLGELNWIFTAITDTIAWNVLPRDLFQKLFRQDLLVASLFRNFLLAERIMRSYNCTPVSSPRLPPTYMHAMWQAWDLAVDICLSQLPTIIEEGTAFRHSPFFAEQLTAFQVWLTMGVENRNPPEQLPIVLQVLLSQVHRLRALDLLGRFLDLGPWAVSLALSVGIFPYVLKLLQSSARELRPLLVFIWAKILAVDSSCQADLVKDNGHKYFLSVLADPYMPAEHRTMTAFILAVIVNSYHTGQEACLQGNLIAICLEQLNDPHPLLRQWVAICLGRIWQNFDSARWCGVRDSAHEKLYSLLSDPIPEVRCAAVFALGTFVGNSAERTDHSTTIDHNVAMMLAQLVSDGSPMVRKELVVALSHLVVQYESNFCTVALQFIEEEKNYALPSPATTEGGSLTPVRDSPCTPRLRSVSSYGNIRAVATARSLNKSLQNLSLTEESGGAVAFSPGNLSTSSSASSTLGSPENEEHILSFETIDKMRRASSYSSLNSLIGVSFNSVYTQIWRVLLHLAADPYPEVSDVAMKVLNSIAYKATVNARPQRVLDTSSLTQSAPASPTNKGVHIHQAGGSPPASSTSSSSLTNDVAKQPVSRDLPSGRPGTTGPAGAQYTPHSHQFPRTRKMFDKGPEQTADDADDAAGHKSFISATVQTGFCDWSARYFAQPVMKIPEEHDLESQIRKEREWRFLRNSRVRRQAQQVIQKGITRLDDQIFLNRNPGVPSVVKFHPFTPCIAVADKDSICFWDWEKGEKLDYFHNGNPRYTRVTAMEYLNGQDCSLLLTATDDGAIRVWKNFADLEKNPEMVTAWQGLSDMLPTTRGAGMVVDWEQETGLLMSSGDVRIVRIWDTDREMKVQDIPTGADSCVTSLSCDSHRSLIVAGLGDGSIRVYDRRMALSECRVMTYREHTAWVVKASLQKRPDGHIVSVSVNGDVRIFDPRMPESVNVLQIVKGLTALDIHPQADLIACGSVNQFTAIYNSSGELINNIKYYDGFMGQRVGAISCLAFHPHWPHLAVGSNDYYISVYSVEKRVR
Sequence of UniProt P51148 (P51148 whole entry, looked up): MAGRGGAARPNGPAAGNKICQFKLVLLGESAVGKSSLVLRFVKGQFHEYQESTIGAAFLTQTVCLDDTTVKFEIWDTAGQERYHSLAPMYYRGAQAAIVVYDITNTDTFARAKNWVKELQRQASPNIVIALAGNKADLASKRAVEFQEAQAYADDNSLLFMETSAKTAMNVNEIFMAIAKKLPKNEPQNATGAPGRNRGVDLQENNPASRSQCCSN
Sequence of UniProt Q96IZ7 (Q96IZ7 whole entry, looked up): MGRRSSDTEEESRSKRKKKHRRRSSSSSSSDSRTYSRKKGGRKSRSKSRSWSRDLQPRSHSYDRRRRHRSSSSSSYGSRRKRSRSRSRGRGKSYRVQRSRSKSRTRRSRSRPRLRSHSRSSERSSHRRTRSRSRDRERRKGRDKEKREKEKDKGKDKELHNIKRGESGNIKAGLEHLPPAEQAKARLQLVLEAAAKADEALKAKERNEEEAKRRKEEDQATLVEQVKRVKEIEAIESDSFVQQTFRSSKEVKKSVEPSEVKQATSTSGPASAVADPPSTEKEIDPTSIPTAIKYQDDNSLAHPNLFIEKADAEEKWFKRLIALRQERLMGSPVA
Sequence of UniProt Q99643 (Q99643 whole entry, looked up): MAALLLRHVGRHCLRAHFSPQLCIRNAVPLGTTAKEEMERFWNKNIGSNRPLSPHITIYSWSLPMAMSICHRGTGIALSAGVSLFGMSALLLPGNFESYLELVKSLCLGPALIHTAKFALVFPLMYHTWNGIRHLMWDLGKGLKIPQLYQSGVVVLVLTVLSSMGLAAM
Sequence of UniProt O15027 (O15027 whole entry, looked up): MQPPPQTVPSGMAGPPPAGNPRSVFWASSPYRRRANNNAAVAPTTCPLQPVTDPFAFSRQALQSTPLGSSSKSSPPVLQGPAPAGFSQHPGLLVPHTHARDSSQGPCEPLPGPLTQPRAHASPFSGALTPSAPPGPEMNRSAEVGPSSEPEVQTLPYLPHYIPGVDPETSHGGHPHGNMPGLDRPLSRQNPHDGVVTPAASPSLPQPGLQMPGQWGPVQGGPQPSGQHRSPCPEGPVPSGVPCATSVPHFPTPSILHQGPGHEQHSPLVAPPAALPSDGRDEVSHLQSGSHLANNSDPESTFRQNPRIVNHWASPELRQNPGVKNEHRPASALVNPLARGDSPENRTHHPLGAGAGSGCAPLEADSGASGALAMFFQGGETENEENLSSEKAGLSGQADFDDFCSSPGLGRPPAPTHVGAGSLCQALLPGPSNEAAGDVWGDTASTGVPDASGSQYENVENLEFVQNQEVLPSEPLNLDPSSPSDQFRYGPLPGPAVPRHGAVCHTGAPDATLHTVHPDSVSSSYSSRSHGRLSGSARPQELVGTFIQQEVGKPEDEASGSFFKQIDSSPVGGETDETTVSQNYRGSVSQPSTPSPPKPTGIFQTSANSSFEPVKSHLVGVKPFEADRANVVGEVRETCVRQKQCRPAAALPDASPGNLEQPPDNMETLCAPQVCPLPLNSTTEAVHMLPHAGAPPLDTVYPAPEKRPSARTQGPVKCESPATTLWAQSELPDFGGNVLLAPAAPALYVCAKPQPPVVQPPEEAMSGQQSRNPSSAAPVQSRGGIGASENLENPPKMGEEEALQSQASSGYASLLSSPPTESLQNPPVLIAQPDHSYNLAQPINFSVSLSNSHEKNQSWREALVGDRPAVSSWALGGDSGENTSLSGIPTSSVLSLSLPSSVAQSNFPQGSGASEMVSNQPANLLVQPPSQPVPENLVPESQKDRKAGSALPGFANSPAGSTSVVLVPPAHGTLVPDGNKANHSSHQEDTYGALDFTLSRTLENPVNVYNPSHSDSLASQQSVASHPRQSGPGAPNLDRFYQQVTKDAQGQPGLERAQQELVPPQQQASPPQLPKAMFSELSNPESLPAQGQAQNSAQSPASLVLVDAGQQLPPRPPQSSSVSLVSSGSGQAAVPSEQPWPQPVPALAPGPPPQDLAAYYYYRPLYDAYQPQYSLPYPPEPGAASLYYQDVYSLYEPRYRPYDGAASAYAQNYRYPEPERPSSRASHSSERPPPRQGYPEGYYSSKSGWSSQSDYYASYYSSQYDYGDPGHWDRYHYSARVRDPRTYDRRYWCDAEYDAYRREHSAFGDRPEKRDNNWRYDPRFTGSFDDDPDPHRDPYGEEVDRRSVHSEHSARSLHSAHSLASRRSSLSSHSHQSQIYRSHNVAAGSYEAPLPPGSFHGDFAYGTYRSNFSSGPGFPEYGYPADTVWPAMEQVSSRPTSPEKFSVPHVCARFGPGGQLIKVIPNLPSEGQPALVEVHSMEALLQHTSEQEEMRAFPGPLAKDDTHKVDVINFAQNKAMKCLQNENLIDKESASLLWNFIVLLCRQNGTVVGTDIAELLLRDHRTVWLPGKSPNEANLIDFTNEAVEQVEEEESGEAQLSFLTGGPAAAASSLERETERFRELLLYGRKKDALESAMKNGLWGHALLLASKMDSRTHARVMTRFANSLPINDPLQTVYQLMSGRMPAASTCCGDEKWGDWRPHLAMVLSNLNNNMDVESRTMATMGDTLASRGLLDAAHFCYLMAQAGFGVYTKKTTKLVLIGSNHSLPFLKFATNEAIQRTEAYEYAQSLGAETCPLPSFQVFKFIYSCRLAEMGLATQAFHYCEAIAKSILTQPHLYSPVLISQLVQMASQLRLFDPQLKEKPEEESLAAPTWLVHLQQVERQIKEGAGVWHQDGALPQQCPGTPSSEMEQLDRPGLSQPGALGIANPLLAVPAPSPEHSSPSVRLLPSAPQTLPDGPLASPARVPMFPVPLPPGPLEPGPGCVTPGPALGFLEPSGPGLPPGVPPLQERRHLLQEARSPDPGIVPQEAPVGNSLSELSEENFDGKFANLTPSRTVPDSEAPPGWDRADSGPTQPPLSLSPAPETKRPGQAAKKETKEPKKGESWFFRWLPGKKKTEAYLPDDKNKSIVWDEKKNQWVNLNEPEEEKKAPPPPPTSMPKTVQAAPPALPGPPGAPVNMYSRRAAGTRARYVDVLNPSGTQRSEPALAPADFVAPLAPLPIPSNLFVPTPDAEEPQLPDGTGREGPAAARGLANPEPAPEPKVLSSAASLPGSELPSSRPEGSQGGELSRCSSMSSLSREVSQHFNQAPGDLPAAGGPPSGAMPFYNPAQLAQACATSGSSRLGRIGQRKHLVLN
Sequence of UniProt Q15287 (Q15287 whole entry, looked up): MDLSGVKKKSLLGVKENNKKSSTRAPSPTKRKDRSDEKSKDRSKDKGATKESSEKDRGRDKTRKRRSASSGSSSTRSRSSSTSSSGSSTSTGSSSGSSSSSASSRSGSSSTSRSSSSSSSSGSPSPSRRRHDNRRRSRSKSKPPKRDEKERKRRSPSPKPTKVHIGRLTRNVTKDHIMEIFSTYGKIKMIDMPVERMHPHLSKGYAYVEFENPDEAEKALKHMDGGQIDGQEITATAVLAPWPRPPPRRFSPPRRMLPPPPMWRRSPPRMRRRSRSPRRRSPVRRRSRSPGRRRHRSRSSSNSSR
Sequence of UniProt O00560 (O00560 whole entry, looked up): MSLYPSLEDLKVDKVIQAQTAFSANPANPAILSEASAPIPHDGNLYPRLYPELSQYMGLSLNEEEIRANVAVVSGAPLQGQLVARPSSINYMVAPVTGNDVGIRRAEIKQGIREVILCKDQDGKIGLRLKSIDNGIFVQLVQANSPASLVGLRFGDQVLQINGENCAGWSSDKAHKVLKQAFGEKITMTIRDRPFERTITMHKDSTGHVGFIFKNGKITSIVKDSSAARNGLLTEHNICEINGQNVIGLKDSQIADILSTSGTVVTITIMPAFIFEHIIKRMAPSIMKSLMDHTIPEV

Row | Target | log2 fold change [1] | log2 fold change (filanesib) | log2 fold change (zotarolimus) | log2 fold change (idasanutlin) | log2 fold change (alisertib) | log2 fold change [2] | log2 fold change (gefitinib) | log2 fold change [3] | log2 fold change (lapatinib) | log2 fold change (pictilisib)
1 | SKP1 (UniProt P63208) | 0.209 | -0.095 | 0.09 | 0.027 | -0.005 | -0.099 | 0.001 | -0.008 | 0.01 | -0.121
2 | RAD51 (UniProt Q06609) | -0.057 | 0.003 | -0.034 | -0.072 | 0.041 | -0.022 | -0.07 | 0.012 | -0.024 | -0.02
3 | SAAL1 (UniProt Q96ER3) | -0.179 | -0.032 | 0.016 | -0.11 | -0.067 | 0.214 | -0.055 | 0.018 | -0.002 | -0.018
4 | RUFY1 (UniProt Q96T51) | -0.015 | 0.005 | 0.056 | -0.049 | 0.047 | 0.02 | -0.004 | -0.053 | -0.035 | -0.009
5 | SERPINA7 (UniProt P05543) | -0.213 | 0.251 | -0.206 | 0.071 | 0.052 | 0.008 | -0.157 | 0.381 | -0.017 | -0.088
6 | SDHC (UniProt Q99643) | 0.088 | 0.088 | 0.094 | -0.238 | 0.023 | -0.107 | 0.042 | 0.04 | -0.081 | -0.006
7 | RAB5C isoform 2 (UniProt P51148) | -0.002 | -0.053 | -0.015 | -0.055 | -0.095 | 0.015 | 0.013 | 0.038 | -0.027 | -0.017
8 | RB1CC1 (UniProt Q8TDY2) | 0.435 (active) | -0.079 | 0.014 | -0.002 | -0.112 | 0.182 | -0.042 | -0.049 | 0.181 | 0.083
9 | RGS10 (UniProt O43665) | -0.023 | -0.081 | 0.115 | 0.086 | -0.053 | 0.003 | 0.056 | -0.014 | 0.029 | -0.028
10 | RNPS1 (UniProt Q15287) | 0.062 | 0.13 | -0.014 | 0.274 | 0.024 | -0.073 | 0.04 | -0.005 | 0.075 | -0.001
11 | RARS2 (UniProt Q5T160) | 0.009 | -0.245 (active) | 0.007 | -0.071 | -0.016 | -0.028 | -0.013 | 0.051 | 0.051 | -0.031
12 | RSRC1 (UniProt Q96IZ7) | 0.136 | -0.003 | 0.033 | -0.004 | -0.084 | -0.024 | 0.024 | 0.001 | 0.041 | 0.101
13 | SIK3 (UniProt H0Y4E8) | -0.015 | 0.085 | -0.073 | -0.065 | -0.018 | 0.077 | -0.026 | 0.466 | 0.036 | -0.007
14 | SEPTIN5 (UniProt Q99719) | 0.034 | -0.003 | 0.013 | -0.067 | -0.044 | 0 | 0.006 | 0.02 | -0.035 | 0.08
15 | SDCBP (UniProt O00560) | -0.022 | -0.154 | 0.1 | 0.101 | -0.04 | -0.152 | -0.043 | -0.022 | 0.005 | -0.05
16 | RAB8B (UniProt Q92930) | 0.258 | -0.076 | 0.045 | -0.017 | -0.035 | -0.064 | 0.021 | -0.076 | 0.023 | -0.096
17 | RDH11 (UniProt Q8TC12) | 0.087 | -0.046 | 0.093 | 0.032 | -0.01 | -0.333 | 0.071 | 0 | 0.03 | 0.241
18 | RPTOR (UniProt Q8N122) | 0.042 | -0.077 | -0.194 | -0.066 | -0.054 | -0.056 | 0.007 | -0.072 | 0.028 | -0.022
19 | RETREG3 (UniProt Q86VR2) | -0.038 | -0.136 | -0.053 | -0.008 | 0.029 | -0.141 | 0.035 | 0.106 | 0.037 | 0.102
20 | SEC16A isoform 5 (UniProt O15027) | 0.079 | 0.037 | -0.01 | -0.021 | 0 | 0.007 | 0.046 | -0.148 | 0.017 | -0.003
21 | REEP4 (UniProt Q9H6H4) | -0.039 | -0.072 | -0.034 | 0.033 | -0.07 | -0.32 (active) | -0.032 | -0.031 | 0.121 | -0.175
22 | RPS20 isoform 2 (UniProt P60866) | -0.086 | 0.085 | 0.019 | 0.047 | -0.018 | -0.015 | -0.036 | -0.157 | 0.108 | -0.006
23 | RTN4IP1 (UniProt Q8WWV3) | 0.206 | -0.081 | 0.097 | 1.17 (active) | -0.22 | -0.013 | 0.125 | 0.256 | 0.003 | -0.003
24 | SDHAF2 (UniProt Q9NX18) | 0.063 | -0.03 | 0.068 | -0.085 | 0.02 | -0.163 | 0.09 | 0.102 | -0.013 | 0.091
25 | SCG3 (UniProt Q8WXD2) | 0.002 | -0.001 | -0.044 | -0.056 | 0.128 | -0.082 | 0.089 | -0.236 | 0.07 | -0.086
26 | RAB33B (UniProt Q9H082) | -0.104 | -0.018 | -0.073 | 0.036 | 0.035 | 0.039 | 0.037 | 0.087 | 0.046 | 0.106
27 | SAMSN1 isoform 3 (UniProt Q9NSI8) | 0.013 | -0.021 | 0.034 | -0.026 | 0.007 | -0.001 | 0.007 | -0.029 | -0.009 | -0.001
28 | RPL38 (UniProt P63173) | -0.109 | 0 | -0.007 | 0.055 | -0.064 | 0.061 | -0.074 | -0.171 | 0.05 | -0.053
29 | RPS4X (UniProt P62701) | -0.059 | 0.314 | -0.001 | 0.148 | -0.099 | -0.038 | -0.048 | -0.222 | 0.102 | -0.155
30 | RHOA (UniProt P61586) | 0.284 (active) | -0.012 | -0.054 | 0.1 | -0.085 | -0.118 | 0.036 | -0.012 | 0.036 | -0.178
